# Among all 69,000 compounds or so, about 420 (0.61%) showed an effect of 50% or more. What follows is part of a selection rich in strong results, with near analogues and random picks from the rest.
# Target: T1, Histidine--tRNA ligase (Leishmania infantum) (UniProt A4I591)
# T1 sequence (whole entry): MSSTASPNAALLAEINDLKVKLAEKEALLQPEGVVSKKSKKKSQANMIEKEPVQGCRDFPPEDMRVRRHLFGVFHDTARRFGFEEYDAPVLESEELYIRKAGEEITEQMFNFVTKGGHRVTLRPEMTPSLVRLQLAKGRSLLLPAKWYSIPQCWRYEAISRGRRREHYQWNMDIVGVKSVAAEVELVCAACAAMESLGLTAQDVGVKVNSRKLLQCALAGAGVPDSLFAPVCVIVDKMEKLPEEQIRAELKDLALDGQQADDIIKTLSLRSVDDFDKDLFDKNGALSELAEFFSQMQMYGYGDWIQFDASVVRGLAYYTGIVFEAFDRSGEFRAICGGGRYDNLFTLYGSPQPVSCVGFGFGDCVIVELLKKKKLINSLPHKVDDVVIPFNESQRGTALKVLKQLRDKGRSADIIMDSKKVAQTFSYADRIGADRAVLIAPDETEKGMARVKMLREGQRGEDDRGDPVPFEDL
# Assay: Leishmania infantum Histidine tRNA synthetase (LdHisRS)
# Assay type: functional
# Design: scale not given: in the data most compounds retested in dose-response had high values
# Details: 30 µM
row,SMILES,Percent Effect
1,CN(CC1CCCCO1)c1nc(-c2cccnc2)nc2c1CCNC2 (stereo not given),9.95%
2,O=C(c1ccco1)N1C[C@H]2CCCN(Cc3ccc(F)cc3)[C@H]2C1,10.9%
3,O=C(NC[C@H]1OC[C@@H]2CCN(c3ccccn3)C[C@@H]21)c1ccco1,-7.89%
4,C1CC(CN2C[C@@H]3C[C@@H](c4nnc(C5CC5)o4)O[C@@H]3C2)CCO1,11.1%
5,Cc1cccc(C(=O)N2CC[C@@H]3CN(c4ncccn4)CCO[C@@H]3C2)c1,10%
6,CCCn1nc2c(cc1=O)CN(C(C)C(=O)Nc1nccs1)CC2 (stereo not given),17.9%
7,O=C(c1ccnnc1)N1C[C@@H](OCC2CCOCC2)[C@H]2OCCC[C@H]21,11.8%
8,CC(=O)Nc1ccc2nc(CN(C)Cc3snnc3C)ccc2c1,61.2%
9,CN(C)C(=O)NC[C@H]1OC[C@@H]2CCN(Cc3ccoc3)C[C@@H]21,-1.89%
10,COc1cccc(CNc2cc(C)nc(-c3ccncc3)n2)c1O,19.2%
11,CNc1nc2c(s1)C(c1cccc(Cl)c1Cl)CC(=O)N2 (stereo not given),42.5%
12,CN1[C@H]2CC[C@@H]1CN(C(=O)c1sccc1S(N)(=O)=O)CC2,-12.7%
13,CC(=O)N1[C@H](Cn2cncn2)C[C@@H]2CN(C(=O)c3ccoc3)CC[C@@H]21,13.5%
14,Cc1nc(CN(C)CC2CCCN2c2cccnn2)nc2ccccc12 (stereo not given),74.4%
15,Cc1nn(C)cc1NC(=O)CC1CCN(CCc2ccccc2)CC1,5.67%
16,COCC(=O)N1CC[C@H]2C[C@@H](c3nnc(C4CC4)o3)O[C@@H]2C1,18.9%
17,CCOC1CCN(C(=O)NCc2ccc(C(=O)N(C)C(C)C)cc2)CC1,16.7%
18,COc1ccc(NC(C)=O)c(N2CCN(C(C)=O)CC2)n1,17.3%
19,Cc1ccc(C(=O)N(C2CC2)C2CC(=O)NC2=O)cc1F (stereo not given),8.47%
20,COCc1nc2cc(NCc3ccc(CO)o3)ccc2o1,86.6%
21,COC(=O)C1CCN(c2cc(C)nc(-c3ccncc3)n2)CC1,37.6%
22,O=C(NCc1cccnc1N1CCc2ccccc2C1)c1cnc[nH]1,18.6%
23,CN(C)S(=O)(=O)N1CC[C@]2(O)CCN(c3nccs3)C[C@@H]2C1,20%
24,CCC1=NOC(CNCc2cnc(-c3ccccc3C)s2)C1 (stereo not given),61.7%
25,Cc1cc(C(=O)N2C[C@@H]3COC[C@]3(CN(C)C)C2)sc1C,-39.3%
26,CCCc1nc(CNC2(c3nccs3)CCCC2)cs1,15.1%
27,Cc1nnc2n1CCN(C(=O)c1ccc(Cn3cccc3)cc1)C2,51.7%
28,CCCn1nc2c(cc1=O)CN(Cc1ccccn1)CC2,75.8%

row,SMILES,Percent Effect
1,O=C1NCC2(CCCN(C(=O)Cn3nc4ccccc4n3)CC2)O1 (stereo not given),6.45%
2,Cc1ccc(N2CC[C@H]3C[C@H](C(=O)NCc4ccco4)O[C@H]3C2)nn1,18.1%
3,Cc1cc(CN2CC[C@H]3OCC[C@@]3(C(=O)NCc3ccco3)C2)no1,11.4%
4,O=C([C@@H]1CCO[C@@H]2CCN(CC3CC3)C[C@H]21)N1CCCCO1,17.9%
5,Cc1cnccc1N1CCCN(C(=O)CCCn2ccnc2C)CC1,12.9%
6,COc1ncc(-c2c(C#N)c(N)nc3c2CCc2[nH]ccc2-3)cn1,95.7%
7,COC[C@@]12CCC[C@@H]1CN(C(=O)COC1CCCC1)C2,0%
8,COc1ccc(CN2C[C@@H]3COC[C@H](N4CCN(C)CC4)[C@@H]3C2)cc1,1%
9,Fc1cccc(CN2CCC(c3cc4ncccc4cn3)CC2)c1F,29.6%
10,COCc1nc2cc(NCc3ncc[nH]3)ccc2o1,38.4%
11,O=C(NC[C@@]1(COc2cnccn2)C[C@@H](O)[C@@H](O)C1)C1CCCC1,18.9%
12,CN(C)C(=O)[C@H]1C[C@@H]2CCN(C3CCOCC3)C[C@@H]2O1,11.1%
13,CCOCC(O)CNc1cncc(Br)c1 (stereo not given),46.6%
14,Cc1nc(CO[C@H]2CN(C(=O)c3cnoc3C)[C@@H]3COC[C@H]23)cs1,10%
15,CCN1C[C@H]2C3(CCN(S(C)(=O)=O)CC3)CC[C@@]2(C(=O)N(C)C)C1,12%
16,CNC(=O)CN1CC[C@H]2CN(C(=O)c3ccc(C)cc3)C[C@H]2C1,9.72%
17,Cc1nc(C)n(CC2CCCN2Cc2nc3ccccc3nc2C)n1 (stereo not given),17.6%
18,O=C(c1cscn1)N1CC[C@@H]2[C@@H]1CCN2c1ccccn1,10.5%
19,CC1(C)[C@H]2CC=C(CN3CCCn4nc(CNS(C)(=O)=O)cc4C3)[C@@H]1C2,10.6%
20,O=C(CCO)N1CCC2(CCc3ccc(-c4ccoc4)cc32)CC1,22.4%
21,O=S(=O)(CCCn1cncn1)Cc1ccc(F)cc1Cl,109%
22,Cn1cc(NC(=O)N2CCC(NS(C)(=O)=O)CC2)ccc1=O,91.5%
23,CCO[C@@H]1C[C@H]2CN(S(=O)(=O)c3cccs3)CCN2C1,7.89%
24,COCC(C)NC(=O)c1cncc(Br)c1 (stereo not given),19.2%
25,CN1CCCN(C(=O)c2nc3c(s2)CCCN3CC2CC2)CC1,48%
26,Cn1cc(CN2CC[C@H]3O[C@H](C(=O)NCc4ccco4)CC[C@H]32)cn1,9.43%
27,O=C1O[C@@H]2CN(c3cnccn3)C[C@@H]2N1CCCc1ccc(F)cc1,11%
